Experimental data reported in PubChem BioAssay (NCI).
About 79,000 compounds went through this panel and 15% of them were active in at least one assay; those are over-represented in the sample as a whole. Unmarked numbers belong to inactive results. The source made the active and inactive calls. Rule as the data show it: active = growth inhibition above about 70%; inactive = the rest.

Assay: NCI Yeast Anticancer Drug Screen. Data for the bub3 strain (AID 167)
Details: S. cerevisiae bub3 mutant strain, hits give high values
Protocol: Growth inhibition of yeast strains with defined genetic alterations is measured as a screen for potential anti-cancer activity. Selected strains with alterations in DNA damage repair or cell cycle control were exposed to compounds and growth inhibition was measured relative to vehicle treated controls. The strain used in this assay is bub3

[1] = at 5.0 µM (retest, dose inferred, filed as 0.5)
[2] = at 50.0 µM (retest, dose inferred, filed as 5.0)

O=c1c(NO)c([N+](=O)[O-])cnn1-c1ccccc1
growth inhibition [1]: -2% | growth inhibition [2]: 28% | growth inhibition (at 50.0 µM): -3.6%

O=C(Nc1ccccc1)c1cc(Cl)ccc1O
growth inhibition [1]: 25% | growth inhibition [2]: 49% | growth inhibition (at 50.0 µM): 74.7% (active)

N=C(N)c1ccc(Nc2ccc(-c3cc4ccc(C(=N)N)cc4[nH]3)cc2)cc1
growth inhibition [1]: 99% (active) | growth inhibition [2]: 98% (active) | growth inhibition (at 50.0 µM): 99% (active)

O=C(O)C(c1ccc(Cl)cc1)c1ccc(Cl)cc1
growth inhibition [1]: 9% | growth inhibition [2]: 99% (active) | growth inhibition (at 50.0 µM): 97.4% (active)

COc1cc2c(c(OC)c1OC)-c1ccc(SC)c(=O)cc1[C@@H](NC1OC(COC(C)=O)C(OC(C)=O)C(OC(C)=O)C1OC(C)=O)CC2 (some centres not stated)
growth inhibition [1]: 0% | growth inhibition [2]: -7% | growth inhibition (at 50.0 µM): 0.9%

CCCCCCCC/C=C\CCCCCCCCN1CCOCC1
growth inhibition [1]: 15% | growth inhibition [2]: 19% | growth inhibition (at 50.0 µM): 99.1% (active)

O=C(Cn1cnc2ccc([N+](=O)[O-])cc21)N1CCN(c2ccccc2)CC1
growth inhibition [1]: 10% | growth inhibition [2]: 7% | growth inhibition (at 50.0 µM): -15.4%

O=C(CNC(=O)OCc1ccccc1)Oc1ccc([N+](=O)[O-])cc1
growth inhibition [1]: -5% | growth inhibition [2]: 0% | growth inhibition (at 50.0 µM): 64.2%

O=Nc1ccccc1N=O
growth inhibition [1]: 80% (active) | growth inhibition [2]: 99% (active) | growth inhibition (at 50.0 µM): 99.3% (active)

COC(=O)c1cc(-c2ccccc2)[nH]c(=O)c1C#N
growth inhibition [1]: -24% | growth inhibition [2]: -23% | growth inhibition (at 50.0 µM): -24.7%

OCC(O)C(OC1OC(CO)C(O)C(O)C1O)C(O)C(/C=N/Nc1ccc(Br)cc1)=N/Nc1ccc(Br)cc1 (configuration not stated)
growth inhibition [1]: 23% | growth inhibition [2]: 99% (active) | growth inhibition (at 50.0 µM): 97.9% (active)

Cc1ccc(/C=C2\CCCc3ccccc3C2=O)cc1
growth inhibition [1]: 59% | growth inhibition [2]: 81% (active) | growth inhibition (at 50.0 µM): 72.3% (active)

O=C(CNC(=O)c1ccccc1)Oc1c(Cl)c(Cl)c(Cl)c(Cl)c1Cl
growth inhibition [1]: 1% | growth inhibition [2]: 45% | growth inhibition (at 50.0 µM): 34%

COc1cc2oc(-c3ccc(O)cc3O)c(CC=C(C)C)c(=O)c2c(O)c1/C=C/C(C)C
growth inhibition [1]: 11% | growth inhibition [2]: 97% (active) | growth inhibition (at 50.0 µM): 88.8% (active)
